Reference: the supplement of paper PMC10338343
± gives the standard deviation.

tested on: MILI (PIWIL2) piRISC loaded with piRNA #1 (26 nt); experiment: pre-steady-state target cleavage rate (min^-1); guide: piRNA #1 5'p-UGAGGUAGUAGGUUGUAUAGUAUCCA; MIWI and MILI are mouse PIWI proteins and EfPiwi is from a freshwater sponge; tags in brackets are library labels; higher = faster piRNA-guided slicing of the target; conditions: auxiliary factor: 500 nM mouse GTSF1
In short: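 Three pooled Cleave-'n-Seq trials supplied the data, with k3 capped at 0.0001 min^-1. In each, […] transcribed, DNA-blocked target RNA library and 1 nM active affinity-purified piRISC with one synthetic guide reacted in HEPES–potassium acetate buffer at 33 °C for 0–8 or 0–960 min, with or without 500 nM GTSF1 partner protein. Uncleaved targets were sequenced and normalised to depth and to weakly complementary targets. A burst-and-steady-state fit provided the pre-steady-state cleavage rate.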
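Note: 1 nM active piRISC with 0.1 nM target library at 33 °C single turnover.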

Sequence | pre-steady-state target cleavage rate
GGAGACCUAUGAUUACAACCUACUGCCUCA | 0.00572 ± 0.0028
GGAGACGUUACUAAACAACCUACUACCUCA | 0.153 ± 0.012
GGAGACCUAUGAUAUCAACCUACUAACCUCA | 0.00255 ± 0.0025
GGAGACCUAUGAAUACAACCUACUACACUCA | 0.00526 ± 0.0026
GGAGUGGAUCACUAUACAACCUACUACCUCA | 0.0867 ± 0.025
GGAGACCUAUGUAAACAACCUACUUCCUCA | 0.00599 ± 0.002
GGAGACCUUACUAUACAACCUAGCUACCUCA | 0.0317 ± 0.0069
GGAGUGGAAACUAUACAACCUACUAGCUCA | 0.0453 ± 0.013
GGAGACCUUACUAUACAACCUAAUACCUCA | 0.102 ± 0.014
GGAGAGGAUACUAUACAACCUACAUGCUCA | 0.00576 ± 0.003
GGAGACCUAUCUAUACAACGUACUAGCUCA | 0.00553 ± 0.0029
GGAGACCUAACUAUACUACCUACUACGUCA | 0.0596 ± 0.018
GGAGACCUAUGAUUACAUCCAACUACCUCA | 0.00328 ± 0.003
GGAGACCUAUCUAACAACCUACUACCUCA | 0.0222 ± 0.0049
GGAGACCUAUGAUAUCAACCUAGCUACCUCA | 0.00339 ± 0.0024
GGAGACCUAUGAUAUCAUCCUACUACCUCA | 0.00256 ± 0.0016
GGAGACCUAUGAUAACAAACUACUACCUCA | 0.0114 ± 0.0029
GGAGACCUAAGUAUACAACCAACUACCUCA | 0.00465 ± 0.0039
GGAGACCUAACUUUACAACGUACUACCUCA | 0.00988 ± 0.0052
GGAGACCUAUGAAUACAACCUACUACCUCCA | 0.0129 ± 0.0043

Sequence | pre-steady-state target cleavage rate
GGAGACCUAUGAAUACAACCUACUCCCUCA | 0.00391 ± 0.0022
GGAGACCUAACUAUAGAACGUACUACCUCA | 0.00603 ± 0.0028
GGAGACCAUAGUAUACAAGCUACUACCUCA | 0.16 ± 0.015
GGAGACCUAUCUAUAGUUCCUACUACCUCA | 0.0473 ± 0.012
GGAGACCUAUGAUUACAACCUACUCCUCA | < 0.0001
GGAGACCAUACUAAACAACCUACUACCACA | 0.233 ± 0.026
GGAGACCUAUCUAUACAUCCUUCUACCUCA | 0.0137 ± 0.0039
GGAGACCUAUCUAAACAACCUACUACCACA | 0.0926 ± 0.013
GGAGACCUAUGAUAACAACCUAAUACCUCA | 0.00414 ± 0.0023
GGAGACCUAUGUAUACAUCCUACUACGUCA | 0.0275 ± 0.0061
GGAGACCUAUGAAUACAACCUACUAUCUCA | 0.00527 ± 0.0017
GGAGACCUAUGAAUACAACCUCCUACCUCA | 0.00498 ± 0.0023
GGAGACGAUACUAUACAACCUCACUACCUCA | 0.00413 ± 0.0033
GGAGACCUAUGAAUACAACCUACUAUCCUCA | 0.00841 ± 0.0026
GGAGACCUAUCUAUACAACCAUACUACCUCA | 0.0049 ± 0.0031
GGAGACCAUAGUAAACAACCUACUACCUCA | 0.0682 ± 0.009
GGAGACCUAUGAUAACAAGCUAGUACCUCA | 0.00508 ± 0.0032
GGAGACCUAUCUAUACUACCAACUACCUCA | 0.00495 ± 0.0022
GGAGACCUUACAUAACAACCUACUACCUCA | 0.013 ± 0.0048
GGAGACGAAACUAUACAACGUACUACCUCA | 0.0174 ± 0.0054
